USP28 block – human USP28 deubiquitinase inhibition; Q96RU2; purified USP28, Ub-rhodamine cleavage fluorescence, 30 min; inhibition, % at 25 µM; 3% of 47,000 active
USP30 block – human USP30 deubiquitinase inhibition; Q70CQ3; purified USP30, Ub-rhodamine cleavage fluorescence; inhibition, % at 25 µM; 5.3% of 47,000 active; AID 1645860
USP17 block – human USP17-like deubiquitinase inhibition | A8MUK1 | purified USP17, Ub-rhodamine cleavage fluorescence, 3 h | inhibition, % at 50 µM | 6.5% of 47,000 active
OTUD3 inh – inhibitors of human OTUD3 deubiquitinase; inhibition, % at 25 µM; 0.7% of 47,000 active; purified OTUD3, Ub-rhodamine fluorescence, 2 h; Q5T2D3
Target sequence (Q5T2D3 whole entry, looked up): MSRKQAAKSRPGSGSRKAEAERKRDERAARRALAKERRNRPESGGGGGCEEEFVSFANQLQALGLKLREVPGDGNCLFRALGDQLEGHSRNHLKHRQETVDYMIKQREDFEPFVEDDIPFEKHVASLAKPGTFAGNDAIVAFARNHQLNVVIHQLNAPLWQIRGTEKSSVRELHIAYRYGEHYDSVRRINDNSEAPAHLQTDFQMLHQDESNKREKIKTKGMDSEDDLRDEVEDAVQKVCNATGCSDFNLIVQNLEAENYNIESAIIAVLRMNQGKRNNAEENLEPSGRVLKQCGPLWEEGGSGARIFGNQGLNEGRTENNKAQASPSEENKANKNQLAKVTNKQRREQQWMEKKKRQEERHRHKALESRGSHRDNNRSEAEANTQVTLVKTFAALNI
Each line names hits and unclear results; the compound was inactive in the other large screens. This is a sample that favours compounds with a hit; in the whole collection about 11% have one here. Cut-off read from the data, not from the text of the source: active = inhibition above about 30%; inactive = the rest.

COc1cccc(C(=O)Nc2nc(-c3ccco3)c(-c3ccco3)s2)c1	USP17 block 44
Cc1cncc(C(=O)N2CCc3cnn(C)c3C2COCC2CC2)c1 (stereo not drawn)	none
Cc1ccc(C(=O)N2c3ncnn3C(c3ccccc3)CC2c2ccccc2)cc1 (stereo not drawn)	USP30 block 32
CCn1cc(-c2cc(C(=O)N3C[C@@H]4C[C@@]5(C)[C@H](CCCC[C@@H]35)N4C(C)=O)on2)cn1	none
COC(=O)c1ccc2c(=O)n(CCCCCC(=O)NCCc3ccc(S(N)(=O)=O)cc3)c(=O)[nH]c2c1	USP28 block 86, USP30 block 88
O=C(NCc1ccco1)N1CCCn2nc(-c3cccnc3)cc2C1	USP17 block 31.0
Cn1c(CNS(=O)(=O)c2ccc(Cl)cc2)nnc1SCc1cccc(C(F)(F)F)c1	none
Cc1ccc(-n2c(=O)[nH]c3c(C(N)=O)nc(-c4cccnc4)nc32)cc1	USP30 block 34, USP17 block 34, OTUD3 inh 31
COc1cccc(NC(=O)CN2C(=O)C3CCCC3=Nc3ccccc32)c1 (stereo not drawn)	none
COc1cc2nc(NC(=O)c3ccc(F)cc3Cl)sc(=O)c2cc1OC	USP28 block 78, USP30 block 92, USP17 block 62
Cc1nn2c(CNS(=O)(=O)Cc3ccccc3F)c(C)nc2s1	none
O=C(c1ccccc1)N1CCC(Nc2cccc(Br)c2)CC1	none
Cc1ccc(-c2noc(-c3cn(Cc4ccc(N)cc4)cn3)n2)cc1	none
CC(=O)N1CCC2(CC1)CC1(CCN(C(=O)N(C)C)CC1)C(=O)N2C	none
Cc1ccc(S(=O)(=O)N(C)c2c(C)ccc(S(=O)(=O)N3CCCCC3)c2C)cc1	USP30 block 30
O=C(NCc1ccccc1)C(Cc1ccccc1)NS(=O)(=O)c1ccc2c(c1)OCCO2 (stereo not drawn)	USP28 block 56, USP30 block 52, USP17 block 86
CN1C[C@@]23CN(C(=O)Nc4ccc(Cl)cc4)C[C@@H](C[C@@H]2S1(=O)=O)O3	none
CCC(=O)N1CCc2sc(S(=O)(=O)NC3CCCCC3)cc2C1	none
CCCCc1nc2sc3c(NCc4ccccn4)ncnc3c2c2c1CCC2	USP28 block 43
Cc1nc(-c2noc3ccc(C(=O)N4CCCC4)cc23)co1	USP30 block 30
Oc1cc(OCc2cccc(C(F)(F)F)c2)ccc1-c1ccn[nH]1	USP28 block 81, USP17 block 42
O=C(Nc1ccccc1)C1CCN(C(=O)c2cc(-c3ccncc3)n[nH]2)CC1	none
COc1ccccc1N(C(=O)Nc1ccccc1)C1=NCCC1	USP28 block 45.9
Cc1ccc2[nH]cc(S(=O)(=O)c3cc(F)cc(F)c3)c(=O)c2c1	none
O=C(Nc1ccccc1)N1C2CCC(O)(CC2)C1CN1CCOCC1 (stereo not drawn)	none
Cc1ccc(S(=O)(=O)N(Cc2ccco2)Cc2cc3ccccc3[nH]c2=O)cc1	none
O=C(NCCc1ccccc1)c1nnn(Cc2cccc(Cl)c2)c1-n1cccc1	USP28 block 78
c1ccc(-c2cc3c(NCc4ccccn4)ncnc3s2)cc1	USP17 block 35
CCC12CN3CC(C)(CN(C1)C3c1ccc(OCc3ccccc3)cc1)C2=O (stereo not drawn)	none
Cc1ccc(C(=O)Nc2cc3c4c(c2)CC(=O)N4CCC3)cc1C	USP28 block 72.1
Cc1sc(NC(=O)CN2CCCCCC2)nc1-c1ccc2c(c1)CCN2C(=O)C(C)C	none
Cc1nn(C)c2c1[C@@H](c1ccc(F)cc1)[C@H](NC(=O)c1ccccc1)C(=O)N2	USP28 block 80
O=C(CSc1ccc2nnc(CCNS(=O)(=O)c3ccccc3)n2n1)Nc1ccc(Br)cc1	USP17 block 32
CC(NC(=O)c1ccccc1)c1nc2ccccc2n1CC(=O)Nc1ccc(C#N)cc1 (stereo not drawn)	none
CCC(=O)Nc1ccc(C)n(CC(=O)NC2CCCC2)c1=O	none
Cc1ccc(NC(=O)c2nnn(-c3cccc(F)c3)c2C)cc1	USP30 block 43
CC(=O)Nc1cccc(NC(=O)Cn2ccc3cc(Br)ccc32)c1	USP28 block 62.0, USP30 block 53.5, USP17 block 60.9, OTUD3 inh 33.0
CC(C)c1nc2sc3c(SCc4ccc(Br)cc4)ncnc3c2c2c1CCC2	none
O=C(Cn1cc(C(=O)C(F)(F)F)c2cc(Br)ccc21)N1CCc2ccccc21	USP17 block 40
CSc1ncc(C(=O)NC(C)c2ccccc2)c(-c2ccccc2)n1 (stereo not drawn)	USP17 block 60
CCC(=O)Nc1ccccc1-c1nc2ccccc2n(CC(=O)Nc2cc(OC)ccc2OC)c1=O	USP28 block 39.8, USP30 block 85.3, USP17 block 45.1
CC(=O)Nc1ccc(S(=O)(=O)N2CCC(C(=O)Nc3ccc4cc[nH]c4c3)CC2)cc1	none
Cc1ccc(OCC(=O)NCC(c2ccco2)N2CCOCC2)cc1 (stereo not drawn)	none
COc1cc(OC)c2c(C)c(CC(=O)Nc3cccc(C(C)O)c3)c(=O)oc2c1 (stereo not drawn)	USP17 block 30
COc1cccc2cc(C(=O)N3CCc4nc(NC(=O)C5CCCO5)sc4C3)oc12 (stereo not drawn)	USP17 block 34
Cc1ccc(NC(=O)C2CCN(c3cncnc3N3CCCC3)CC2)cc1	USP28 block 90
N#Cc1c(-c2ccc(Cl)cc2)ccn2nc(-c3ccco3)nc12	none
CC(C)N1CCC2(CC1)Nc1ccccc1C(=O)N2Cc1ccccc1	none
COc1ccccc1/C=C/C(=O)Nc1nc2n(n1)C(c1ccc(Cl)cc1)CC(=O)N2 (stereo not drawn)	USP30 block 39, USP17 block 44, OTUD3 inh 37
O=C(Nc1cc(F)ccc1F)c1ccc2c(c1)ncn2CCN1CCCC1	none
O=C(NC1CCCCCC1)c1cccc(S(=O)(=O)Nc2cc(C(F)(F)F)ccc2Cl)c1	USP30 block 31, USP17 block 33
CC1=CC(=O)C(C2=C(O)C(=O)C(C)=CC2=O)=C(O)C1=O	USP28 block 46, USP17 block 94, OTUD3 inh 36
COc1ccc2[nH]c3c(c2c1)CCN1C(=O)N(c2ccccc2C(=O)NC2CCCC2)C(=O)[C@]31C	none
CCn1nc(C)c(NC(=O)CN2CC3(CCOCC3)Oc3ccccc3C2=O)c1C	none
CCc1ccc(NC(=O)Cc2nnc3cc(-c4nc(C)no4)ccn23)cc1	USP28 block 30, USP17 block 55
COc1cccc(/C=C/C(=O)NCc2nnc3c(C(F)(F)F)cc(Cl)cn23)c1	none
Cc1nc(-c2ccc(NC(=O)N3CCC(Cc4ccccc4)CC3)cc2)no1	USP28 block 39.5
COc1cc(C)ccc1OCC(=O)N1CCCC(c2[nH]nc3nccnc23)C1 (stereo not drawn)	none
O=C(Nc1ccccc1)c1cc(-c2ccncc2)n[nH]1	none
O=C(Nc1ccc(N2CCOCC2)cc1)C(Cc1ccccc1)NS(=O)(=O)c1ccc2c(c1)OCCO2 (stereo not drawn)	USP28 block 37
O=C(NCc1ccccc1Cl)C1CCN(c2ccc(-c3ccccc3)nn2)CC1	USP30 block 41.1
O=C(NCc1ccco1)c1nnn(Cc2ccccc2Cl)c1-n1cccc1	USP17 block 33
COc1ccc(NC(=O)NC(COC(=O)Nc2ccc(OC)cc2)c2ccccc2)cc1 (stereo not drawn)	USP28 block 33, USP30 block 95, USP17 block 60
Cc1ccc(C(=O)NCc2ccc(C(=O)Nc3ccc(C)c(C)c3)o2)cc1	USP30 block 42, USP17 block 54
O=S(=O)(Nc1nc(-c2ccco2)c(-c2ccco2)s1)c1ccc(F)cc1F	none
CCc1ccc(-n2nnc(C(=O)Nc3ccc(F)cc3)c2C)cc1	USP30 block 32
